Data from PubChem BioAssay (NCI).
Compounds without any hit were thinned out: in the full panel of roughly 83,000, 20% have a hit.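 Values shown are percent growth following 48 h exposure of cells in 96-well plates to a single concentration of compound; below 10 was considered active.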 Values without a mark were called inactive. Active and inactive are the calls of the source.

Test system: SF-295 CNS
Test: NCI-60 one-dose screen, 48 h (100 = growth as untreated, 0 = no growth, -100 = all killed)
Conditions: 10 µM unless noted

| Compound | growth |
| --- | --- |
| C=C1CCC2C3(C)COC(c4cc(F)cc(F)c4)OC3CCC2(C)C1CC(O)C1=CCOC1=O (stereo not drawn) | 77.9% |
| CC(=O)Nc1ccc(C(=O)NC(=S)Nc2ccc(S(N)(=O)=O)cc2)cc1 | 102% |
| COc1cc(C2CC(c3cc(OC)c(OC)c(OC)c3)=Nc3c(N)nc(N)nc3N2)ccc1Oc1nc(NCCO)nc(N2CCOCC2)n1 (stereo not drawn) | 101% |
| CC1=C(C(=O)c2ccccc2)C(c2cccc(Cl)c2Cl)n2c(nc3ccccc32)N1 (stereo not drawn) | 63.3% |
| CN1CCc2c(sc3ncnc(N/N=C/c4ccc(Cl)cc4Cl)c23)C1 | 32.4% |
| O=C(COc1ccc(NC(=O)Nc2ccc(Cl)c(Cl)c2)cc1)N=Nc1c(O)[nH]c2ccc(Br)cc12 | -68.3% (active) |
| Cn1cc(NC(=O)c2cc(NC(=O)c3ccc(C#Cc4ccccc4)cc3)cn2C)cc1C(=O)NCCCN1CCOCC1 | -81.9% (active) |
| COCOc1cc2oc(C(=O)N[C@@H](Cc3ccccc3)C(O)C(=O)NCc3ccccc3)c(C)c(=O)c2cc1OCOC (stereo partly drawn) | 89% |
| Cc1ccc(C(=O)CSc2nc3ccc(C)cc3c(=O)n2-c2ccc(F)cc2)cc1 | 28% |
| CC(C)c1ccc2c(N)c(C(=O)Nc3ccc(C(F)(F)F)cn3)sc2n1 | 34.3% |
| CN(C)CCn1c2ccccc2c2nc3ccc([N+](=O)[O-])cc3nc21 | 0.988% (active) |
| COc1cc2c(c(OC)c1OC)C(=O)CC(c1cccc(NC(=O)c3cc(NC(=O)[C@H](CO)NC(=O)OC(C)(C)C)ccc3Cl)c1)O2 (stereo partly drawn) | 37% |
| Cc1cccc(NC(=O)[C@]23CCC(C)(C)CC2C2=CCC4[C@@]5(C)C[C@@H](O)[C@H](O)[C@@](C)(CO)C5CC[C@@]4(C)[C@]2(C)CC3)c1 (stereo partly drawn) | 4.56% (active) |
| CC(=O)Nc1ccc(-n2cnc3ccc(-c4ccc(O)cc4)cc32)cc1 | 56% |
| NC(=S)Nc1cccc(NC(N)=S)c1 | 90.2% |
| O=C(/C=C/c1ccc(O)c(O)c1)NC1CCOC1O (stereo not drawn) | 101% |
| CCN1C(=O)/C(=N\N=C(/C)c2ccc3c(c2)Nc2ccccc2S3)c2cc(Cl)ccc21 | 43.2% |
| S=C(NCCc1ccccc1)Nc1ccc(OCc2nc3ccccc3[nH]2)cc1 | 104% |
| COc1ccc(-c2nc(SC(C)C)nc(NCCc3c[nH]c4ccccc34)c2C#N)cc1 | 33.6% |

| Compound | growth |
| --- | --- |
| S=C(Nc1ccccc1)Nc1ccc(OCc2nc3ccccc3[nH]2)cc1 | 24.2% |
| CC1(C)CC[C@]2(C(=O)Nc3ccc(Br)cc3)CC[C@]3(C)C(=CCC4[C@@]5(C)C[C@@H](O)[C@H](O)[C@@](C)(CO)C5CC[C@]43C)C2C1 (stereo partly drawn) | -13.3% (active) |
| CC12CC[C@@H]3[C@]4(C)COC(c5c(F)cccc5F)O[C@@H]4CC[C@@]3(C)[C@@H]1CC(C1=CCOC1=O)O2 (stereo partly drawn) | 69.1% |
| Cc1ccc(Cc2cnc(NC(=O)c3ccc(/C=C4\SC(=S)N(C)C4=O)cc3)s2)cc1 | 8.52% (active) |
| CC(=O)Nc1ccc(-n2cnc3cc(-c4ccc(O)cc4)ccc32)cc1C(F)(F)F | -13.7% (active) |
| Cn1cc(NC(=O)c2cc(NC(=O)c3ccc(/C=C/c4ccccc4)cc3)cn2C)cc1C(=O)NCCCN1CCOCC1 | -80.5% (active) |
| CN(C)CCCNC(=O)c1cc(NC(=O)c2cc(NC(=O)c3ccc(/C=C/c4ccccc4)cc3)cn2C)cn1C | 35.2% |
| CC(=O)OC[C@@]1(C)C2CC[C@]3(C)C(CC=C4C5CC(C)(C)CC[C@]5(C(=O)Nc5ccc(Br)cc5)CC[C@]43C)[C@@]2(C)C[C@@H](OC(C)=O)[C@@H]1OC(C)=O (stereo partly drawn) | 26.8% |
| COc1ccc(NC(=O)Cn2c(O)c(N=Nc3ccc(S(N)(=O)=O)cc3)c3ccccc32)cc1 | 22.1% |
| S=C(Nc1ccc(OCc2nc3ccccc3[nH]2)cc1)NC1CCCCC1 | 74.4% |
| Cc1ccc(NC(=O)[C@]23CCC(C)(C)CC2C2=CCC4[C@@]5(C)C[C@@H](O)[C@H](O)[C@@](C)(CO)C5CC[C@@]4(C)[C@]2(C)CC3)cc1 (stereo partly drawn) | 21.8% |
| O=S(=O)(Nc1cccc(-n2cnc3cc(-c4ccc(O)cc4)ccc32)c1)C1CC1 | 11.9% |
| Cn1cc(-c2nnc(N)nc2-c2c[nH]c3ccccc23)c2cccnc21 | 32% |
| CN(C)c1ccnc(CNCCSC2(c3ccc(C(F)(F)F)cc3)c3ccccc3CCc3ccccc32)c1 | -96.9% (active) |
| CC1=C(C(=O)OC(C)C)C(c2cccc(O)c2)NC(=S)N1 (stereo not drawn) | 96.8% |
| N/N=C(\N)c1c(N)nc(=S)[nH]c1-c1ccc(Cl)cc1Cl | 94.5% |
| COc1ccc2[nH]cc(-c3nnc(N)nc3-c3c[nH]c4ncc(Br)cc34)c2c1 | 82% |
| COc1cc(C2CC(c3cc(OC)c(OC)c(OC)c3)=NN2c2ccccc2)ccc1OCc1ccc(C)cc1 (stereo not drawn) | 108% |
| O=C(N/N=C/c1ccc(-c2ccc(O)cc2)o1)c1[nH]c2ccc(Br)cc2c1-c1ccccc1 | -68.7% (active) |
